Results published in PubChem BioAssay (EPA / NIEHS).
Inconclusive results are not listed. More than one record can exist for a structure, and the calls need not agree. The source made the active and inactive calls. The calls were made as follows, unless noted: active = hit-call score of the fitted dose curve at least 0.9, where 1 is the maximum; inactive = score below 0.9.

Key:
[1] = target: human RAR-related Orphan Receptor gamma (RORg), RORC (gene 6097) (UniProt P51449); experiment: ATG_RORg_TRANS: Attagene TRANS-FACTORIAL HepG2 Assay for human RAR-related Orphan Receptor gamma (RORg) (AID 2283011; active = hit-call score of the fitted dose curve at least 0.9, where 1 is the maximum)
Chain of human RAR-related Orphan Receptor gamma (RORg), RORC (gene 6097) (P51449 whole entry, looked up, the tested form may be a part): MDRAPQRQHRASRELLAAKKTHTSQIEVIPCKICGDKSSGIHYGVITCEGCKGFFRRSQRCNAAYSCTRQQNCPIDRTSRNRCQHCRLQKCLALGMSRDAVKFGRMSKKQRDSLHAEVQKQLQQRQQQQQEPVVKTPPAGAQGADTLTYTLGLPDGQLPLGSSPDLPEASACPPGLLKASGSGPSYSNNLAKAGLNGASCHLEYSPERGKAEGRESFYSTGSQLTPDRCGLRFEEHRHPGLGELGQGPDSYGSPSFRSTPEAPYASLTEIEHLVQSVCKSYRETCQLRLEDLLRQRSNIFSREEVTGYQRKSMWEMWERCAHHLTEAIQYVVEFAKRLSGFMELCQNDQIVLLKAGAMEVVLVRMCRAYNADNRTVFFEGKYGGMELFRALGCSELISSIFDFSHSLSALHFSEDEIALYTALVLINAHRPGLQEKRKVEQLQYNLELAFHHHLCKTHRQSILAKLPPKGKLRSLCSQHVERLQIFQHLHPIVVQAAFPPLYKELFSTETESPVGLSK
How it was run: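 Reporter transcripts from a transfected RORg-GAL4 chimera in HepG2 cells were quantified 24 h after dosing by RT-PCR, 6-FAM labelling, HpaI digestion and capillary electrophoresis; increases over DMSO baseline were fitted.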

[2] = target: Retinoic acid receptor RXR-alpha (Homo sapiens) (UniProt P19793); experiment: ATG_RXRa_TRANS: Attagene TRANS-FACTORIAL HepG2 Assay for human Retinoid X Receptor alpha (RXRa) (AID 2283012; active = hit-call score of the fitted dose curve at least 0.9, where 1 is the maximum)
Chain of Retinoic acid receptor RXR-alpha (Homo sapiens) (P19793 whole entry, looked up, the tested form may be a part): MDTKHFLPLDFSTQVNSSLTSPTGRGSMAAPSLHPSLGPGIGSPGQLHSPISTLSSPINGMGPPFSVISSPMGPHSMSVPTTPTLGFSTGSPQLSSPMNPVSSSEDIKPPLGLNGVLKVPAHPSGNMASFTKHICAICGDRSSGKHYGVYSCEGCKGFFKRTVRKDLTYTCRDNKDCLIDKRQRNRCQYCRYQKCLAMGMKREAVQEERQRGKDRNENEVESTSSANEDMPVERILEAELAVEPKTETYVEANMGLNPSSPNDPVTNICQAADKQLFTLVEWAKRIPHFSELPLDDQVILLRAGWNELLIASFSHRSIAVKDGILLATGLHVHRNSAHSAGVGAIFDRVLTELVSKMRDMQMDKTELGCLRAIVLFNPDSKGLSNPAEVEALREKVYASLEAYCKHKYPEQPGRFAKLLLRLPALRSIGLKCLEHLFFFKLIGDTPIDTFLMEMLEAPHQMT
How it was run: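 Cells (HepG2) carried transiently transfected GAL4-responsive reporter units. Following a 24 h chemical incubation, reporter mRNA induction was read via RT-PCR fragment analysis; DMSO served as negative control and baseline.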

[3] = target: human Retinoid X Receptor beta (RXRb), RXRB (gene 6257) (UniProt P28702); experiment: ATG_RXRb_TRANS: Attagene TRANS-FACTORIAL HepG2 Assay for human Retinoid X Receptor beta (RXRb) (AID 2283013; active = hit-call score of the fitted dose curve at least 0.9, where 1 is the maximum)
Chain of human Retinoid X Receptor beta (RXRb), RXRB (gene 6257) (P28702 whole entry, looked up): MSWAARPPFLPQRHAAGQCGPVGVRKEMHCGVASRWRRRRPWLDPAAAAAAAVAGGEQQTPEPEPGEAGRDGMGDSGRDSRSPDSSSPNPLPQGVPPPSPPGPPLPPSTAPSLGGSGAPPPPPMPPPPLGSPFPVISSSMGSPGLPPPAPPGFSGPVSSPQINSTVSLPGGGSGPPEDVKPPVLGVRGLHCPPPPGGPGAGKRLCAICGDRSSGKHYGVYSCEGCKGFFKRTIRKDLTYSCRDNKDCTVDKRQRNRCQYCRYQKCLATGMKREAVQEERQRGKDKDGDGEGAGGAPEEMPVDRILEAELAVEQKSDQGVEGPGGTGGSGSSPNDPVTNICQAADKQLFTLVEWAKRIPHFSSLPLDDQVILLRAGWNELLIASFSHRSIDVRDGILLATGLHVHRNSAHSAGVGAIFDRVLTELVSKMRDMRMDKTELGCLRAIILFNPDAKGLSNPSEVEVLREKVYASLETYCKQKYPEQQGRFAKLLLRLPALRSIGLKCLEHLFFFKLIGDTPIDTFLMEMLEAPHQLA
How it was run: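 Multiplexed TRANS reporter assay in HepG2; 24 h dosing; reporter mRNA by RT-PCR/CE fluorescence; gain-of-signal relative to DMSO.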

[4] = read-out: E-selectin (Homo sapiens) (UniProt P16581); experiment: BSK_3C_Eselectin: BioMAP Diversity Plus: 3C Assay for Eselectin Biomarker Activity (AID 2283015); conditions: primary human endothelial cells (HUVEC); actives raise or lower the signal
How it was run: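 E-selectin ELISA readout, fitted bidirectionally relative to DMSO, taken 24 h post-dosing in HUVEC cultures of the 3C system. Overt cytotoxicity tracked with sulforhodamine B staining of parallel wells.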

[5] = read-out: Interleukin-1 alpha (IL1a), IL1A (gene 3552); experiment: BSK_BE3C_IL1a: BioMAP Diversity Plus: BE3C Assay for Interleukin-1 alpha (IL1a) Biomarker Activity (AID 2283016); conditions: primary human bronchial epithelial cells; actives raise or lower the signal
How it was run: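 Cultures of primary human bronchial epithelial cells receive test chemical. After 24 h, IL-1a is quantified by ELISA, while parallel wells are fixed in TCA and SRB-stained for total protein. Changes in either direction are fitted relative to DMSO.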

[6] = read-out: Monocyte Chemoattractant Protein-1 (MCP1), CCL2 (gene 6347); experiment: BSK_3C_MCP1: BioMAP Diversity Plus: 3C Assay for Monocyte Chemoattractant Protein-1 (MCP1) Biomarker Activity (AID 2283017); conditions: primary human endothelial cells (HUVEC); actives raise or lower the signal
How it was run: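 MCP-1 was measured by ELISA 24 h after dosing in primary HUVEC 3C cultures and fitted in both directions relative to DMSO; cytotoxicity was checked by SRB total-protein staining in parallel wells.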

[7] = read-out: Monocyte Chemoattractant Protein-1 (MCP1), CCL2 (gene 6347); experiment: BSK_4H_MCP1: BioMAP Diversity Plus: 4H Assay for Monocyte Chemoattractant Protein-1 (MCP1) Biomarker Activity (AID 2283018); conditions: primary human endothelial cells (HUVEC); actives raise or lower the signal
How it was run: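 Readout: MCP-1 ELISA on compound-treated HUVEC, sampled 24 h post-dosing. Baseline and negative control DMSO; bidirectional fit. Overt toxicity checked alongside by sulforhodamine B protein staining at time of biomarker measurement.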

[8] = read-out: Human Leukocyte Antigen - DR isotype (HLADR), HLA-DRA (gene 3122); experiment: BSK_3C_HLADR: BioMAP Diversity Plus: 3C Assay for Human Leukocyte Antigen - DR isotype (HLADR) Biomarker Activity (AID 2283019); conditions: primary human endothelial cells (HUVEC); actives raise or lower the signal
How it was run: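 Bidirectional fitting against DMSO was applied to the HLA-DR ELISA signal from human umbilical vein endothelial cells, 24 h post-dose. Cytotoxicity came from parallel SRB total-protein staining; 3C proliferation was counted by SRB at 48 h.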

[9] = read-out: Interleukin-8 (IL8), CXCL8 (gene 3576); experiment: BSK_3C_IL8: BioMAP Diversity Plus: 3C Assay for Interleukin-8 (IL8) Biomarker Activity (AID 2283020); conditions: primary human endothelial cells (HUVEC); actives raise or lower the signal
How it was run: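 Human vascular endothelial cells (umbilical vein) in the 3C system; IL-8 level detected by ELISA at 24 h post-dose, with DMSO as baseline.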

[10] = read-out: Monokine induced gamma interferon (MIG), CXCL9 (gene 4283); experiment: BSK_3C_MIG: BioMAP Diversity Plus: 3C Assay for Monokine induced gamma interferon (MIG) Biomarker Activity (AID 2283021); conditions: primary human endothelial cells (HUVEC); actives raise or lower the signal;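 as to AC50: MIG protein level measured by immunoassay in the treated endothelial cultures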
How it was run: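 After 24 h of treatment, human umbilical vein endothelial cultures (3C system) had their MIG biomarker level determined by ELISA, with DMSO serving as negative control.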

[11] = target: human Vitamin D Receptor (VDR), VDR (gene 7421) (UniProt P11473); experiment: ATG_VDR_TRANS: Attagene TRANS-FACTORIAL HepG2 Assay for human Vitamin D Receptor (VDR) (AID 2283022; active = hit-call score of the fitted dose curve at least 0.9, where 1 is the maximum)
Chain of human Vitamin D Receptor (VDR), VDR (gene 7421) (P11473 whole entry, looked up, the tested form may be a part): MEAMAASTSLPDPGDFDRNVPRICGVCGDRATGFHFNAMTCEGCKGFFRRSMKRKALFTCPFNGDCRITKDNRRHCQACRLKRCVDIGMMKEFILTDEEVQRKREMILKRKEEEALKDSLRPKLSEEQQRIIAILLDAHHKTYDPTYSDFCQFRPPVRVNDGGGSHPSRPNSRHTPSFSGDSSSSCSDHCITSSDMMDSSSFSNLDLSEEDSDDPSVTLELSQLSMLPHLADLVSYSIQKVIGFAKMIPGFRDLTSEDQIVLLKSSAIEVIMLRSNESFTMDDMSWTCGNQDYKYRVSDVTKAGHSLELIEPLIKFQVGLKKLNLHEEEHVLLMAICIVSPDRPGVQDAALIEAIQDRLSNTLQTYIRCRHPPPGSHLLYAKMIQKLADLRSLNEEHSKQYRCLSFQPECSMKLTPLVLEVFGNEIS
How it was run: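 Transactivation by an exogenous VDR-Gal4 chimera in transiently transfected HepG2 cells was measured as reporter transcript level 24 hours after chemical treatment. RT-PCR products were analysed by capillary electrophoresis and fitted in the positive direction relative to DMSO.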

[12] = BSK_3C_SRB: Viability Assessment in the BioMAP Diversity Plus: 3C Assay (AID 2283023); conditions: primary human endothelial cells (HUVEC);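 also: fitted both ways against DMSO so a hit may be signal rise or drop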
How it was run: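 Cytotoxicity readout in parallel HUVEC 3C cultures: after 24 h compound exposure, cells fixed with 10% TCA, stained with 0.1% SRB and read at 560 nm. Gain or loss relative to DMSO fitted.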

[13] = read-out: Matrix Metallopeptidase 1 (MMP1), MMP1 (gene 4312); experiment: BSK_BE3C_MMP1: BioMAP Diversity Plus: BE3C Assay for Matrix Metallopeptidase 1 (MMP1) Biomarker Activity (AID 2283024); conditions: primary human bronchial epithelial cells; actives raise or lower the signal
How it was run: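 Dose cells, wait 24 h, run MMP1 ELISA; cells are human bronchial epithelial primaries. Both increases and decreases relative to DMSO counted.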

[14] = read-out: Pselectin, SELP (gene 6403); experiment: BSK_4H_Pselectin: BioMAP Diversity Plus: 4H Assay for Pselectin Biomarker Activity (AID 2283026); conditions: primary human endothelial cells (HUVEC); actives raise or lower the signal
How it was run: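 Human vascular endothelium from umbilical vein; P-selectin measured by ELISA at 24 h post-dose, with cytotoxicity checked by sulforhodamine B total-protein staining in parallel cultures (0.1% SRB after 10% TCA fixation, read at 560 nm).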

[15] = BSK_4H_SRB: Viability Assessment in the BioMAP Diversity Plus: 4H Assay (AID 2283027); conditions: primary human endothelial cells (HUVEC);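 also: cells exposed to compound for 24 h before staining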;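 as to AC50: curves fitted both ways versus DMSO so AC50 may be loss or gain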
How it was run: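 Human umbilical vein endothelial cells, 24 h after chemical dosing; total protein measured by 0.1% sulforhodamine B staining after 10% TCA fixation, read at 560 nm. Bidirectional fitting against DMSO.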

[16] = BSK_BE3C_SRB: Viability Assessment in the BioMAP Diversity Plus: BE3C Assay (AID 2283028); conditions: primary human bronchial epithelial cells;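 as to AC50: fitted both ways so AC50 may mark signal gain or loss versus DMSO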
How it was run: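 Cytotoxicity read-out: SRB (0.1%) staining of TCA-fixed (10%) human lung bronchial epithelial cells, absorbance 560 nm, 24 h post-dosing. Curves fitted both directions relative to DMSO.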

[17] = read-out: Thrombomodulin, THBD (gene 7056); experiment: BSK_3C_Thrombomodulin: BioMAP Diversity Plus: 3C Assay for Thrombomodulin Biomarker Activity (AID 2283029); conditions: primary human endothelial cells (HUVEC); actives raise or lower the signal
How it was run: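 Thrombomodulin ELISA, human primary HUVEC, 24 h post-dose; data fitted in both directions relative to DMSO.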

[18] = read-out: Urokinase-type plasminogen activator receptor (uPAR), PLAUR (gene 5329); experiment: BSK_4H_uPAR: BioMAP Diversity Plus: 4H Assay for Urokinase-type plasminogen activator receptor (uPAR) Biomarker Activity (AID 2283030); conditions: primary human endothelial cells (HUVEC); actives raise or lower the signal
How it was run: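 uPAR level read by ELISA on HUVEC cultures (BioMAP 4H) 24 h post-dosing, analyzed for gain or loss relative to DMSO. Parallel SRB staining assessed overt cytotoxicity.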

[19] = target: human Thyroid Receptor alpha (THRa1), THRA (gene 7067) (UniProt P10827); experiment: ATG_THRa1_TRANS: Attagene TRANS-FACTORIAL HepG2 Assay for human Thyroid Receptor alpha (THRa1) (AID 2283014; active = hit-call score of the fitted dose curve at least 0.9, where 1 is the maximum)
Chain of human Thyroid Receptor alpha (THRa1), THRA (gene 7067) (P10827 whole entry, looked up, the tested form may be a part): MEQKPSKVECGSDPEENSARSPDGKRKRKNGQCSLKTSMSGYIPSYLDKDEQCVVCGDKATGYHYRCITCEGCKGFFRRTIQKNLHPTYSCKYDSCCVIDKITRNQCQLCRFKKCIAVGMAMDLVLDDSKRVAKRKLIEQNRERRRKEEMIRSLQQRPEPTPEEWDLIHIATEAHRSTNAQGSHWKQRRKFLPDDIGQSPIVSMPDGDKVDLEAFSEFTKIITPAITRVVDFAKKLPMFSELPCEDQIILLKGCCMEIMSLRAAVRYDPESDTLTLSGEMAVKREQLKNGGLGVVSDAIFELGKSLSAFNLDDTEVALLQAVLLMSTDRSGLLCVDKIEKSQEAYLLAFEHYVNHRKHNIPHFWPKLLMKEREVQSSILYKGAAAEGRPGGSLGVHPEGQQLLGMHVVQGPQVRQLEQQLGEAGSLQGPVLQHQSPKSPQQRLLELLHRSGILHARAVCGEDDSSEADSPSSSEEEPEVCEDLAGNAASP
How it was run: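 Transcripts from GAL4-UAS-driven reporters, measured after 24 h compound exposure by RT-PCR plus capillary electrophoresis of 6-FAM-labeled fragments, were fitted for gain of signal relative to DMSO. Cells: transiently transfected HepG2 expressing NR-Gal4 chimeras.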

[20] = BSK_3C_Vis: BioMAP Diversity Plus: 3C Assay for Morphology Visualization (AID 2283025); conditions: primary human endothelial cells (HUVEC);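 also: fitted both ways so gain or loss versus DMSO counts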;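 as to AC50: light microscopy image of cell morphology used as background control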
How it was run: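 Endothelial cells from human umbilical vein were treated with test chemicals for 24 h and inspected by light microscopy for changes in cell conformation.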

Measured: AC50

Chain of E-selectin (Homo sapiens) (P16581 whole entry, looked up): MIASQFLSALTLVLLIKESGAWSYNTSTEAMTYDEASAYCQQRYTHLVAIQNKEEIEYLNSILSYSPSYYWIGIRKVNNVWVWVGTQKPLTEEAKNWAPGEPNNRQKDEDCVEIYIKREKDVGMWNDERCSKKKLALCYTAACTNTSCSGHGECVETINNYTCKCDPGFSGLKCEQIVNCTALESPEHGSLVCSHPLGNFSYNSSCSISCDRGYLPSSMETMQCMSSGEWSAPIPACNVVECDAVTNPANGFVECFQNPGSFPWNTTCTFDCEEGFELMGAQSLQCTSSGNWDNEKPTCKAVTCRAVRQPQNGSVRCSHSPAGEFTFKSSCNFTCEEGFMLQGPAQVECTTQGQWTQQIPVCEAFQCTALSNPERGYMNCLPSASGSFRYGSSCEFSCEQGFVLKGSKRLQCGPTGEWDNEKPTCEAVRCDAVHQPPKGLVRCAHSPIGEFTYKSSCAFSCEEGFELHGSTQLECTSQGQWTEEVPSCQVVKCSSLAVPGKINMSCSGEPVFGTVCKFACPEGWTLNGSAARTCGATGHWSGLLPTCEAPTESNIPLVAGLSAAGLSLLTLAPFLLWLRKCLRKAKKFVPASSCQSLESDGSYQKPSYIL

O=C(Cl)C(F)(F)C(F)(F)C(F)(F)C(=O)Cl
not listed: [19] | [20]
inactive: all other assays above

OCc1ccccc1
active: [3] 1.09 µM
not listed: [2] | [6] | [11]
inactive: all other assays above

FC(F)=C(F)C(F)(F)C(F)(F)C(F)(F)C(F)(F)C(F)(F)C(F)(F)F
not listed: [6] | [20]
inactive: all other assays above

O=C(O)[C@H](O)[C@@H](O)C(=O)O
not listed: [2] | [11] | [17] | [20]
inactive: all other assays above

CCc1cccc(CC)c1N
active: [3] 100 µM
not listed: [2] | [11]
inactive: all other assays above

S=P(N1CC1)(N1CC1)N1CC1
not listed: [2]
inactive: all other assays above

CCCCCCCCN(C)C
not listed: [2] | [6] | [19]
inactive: all other assays above

OCc1c[nH]c2ccccc12
active: [3] 9.59 µM | [4] 24.6 µM | [8] 9.29 µM | [12] 11.5 µM | [13] 0.297 µM | [20] 37.5 µM
inactive: [1] | [2] | [3] | [19] | [5] | [6] | [7] | [9] | [10] | [11] | [14] | [15] | [16] | [17] | [18]

c1ccc(C(O[C@@H]2CCCN(CCc3ccc4c(c3)OCO4)C2)c2ccccc2)cc1
active: [7] 23.6 µM | [8] 30.8 µM | [9] 25.9 µM | [12] 25.2 µM | [13] 26.8 µM | [20] 9.8 µM | [15] 25.4 µM | [18] 15.5 µM
not listed: [2] | [11] | [17]
inactive: all other assays above

Cc1nccn1-c1ccc(Sc2cccc(C3(C(N)=O)CCOCC3)c2)cc1
active: [5] 10.8 µM | [7] 4.95 µM | [8] 7.74 µM | [9] 11 µM | [11] 38 µM | [12] 9.18 µM | [13] 8.1 µM | [17] 8.22 µM
not listed: [3] | [20]
inactive: all other assays above

COS(C)(=O)=O
not listed: [6] | [17] | [19]
inactive: all other assays above

NCC(F)(F)C(F)(F)C(F)(F)C(F)(F)F
not listed: [2] | [6] | [17] | [20]
inactive: all other assays above

O=C(O)c1cccc(C(=O)O)c1
not listed: [1] | [3] | [6] | [11] | [17]
inactive: all other assays above

CC1(C)C(=O)N(Cl)C(=O)N1Cl
not listed: [2] | [3] | [6] | [11] | [19] | [20]
inactive: all other assays above

C=CCc1cc(S(=O)(=O)c2ccc(O)c(CC=C)c2)ccc1O
inactive: [2] | [19] | [7] | [11]
active: [4] 20 µM | [5] 21.1 µM | [6] 14.4 µM | [8] 16.3 µM | [9] 12.4 µM | [10] 34.8 µM | [12] 23.8 µM | [13] 30.5 µM | [20] 37.5 µM | [14] 33.8 µM | [15] 20 µM | [16] 15.8 µM | [18] 13.9 µM
